PubChem BioAssay (NCI)
The panel holds about 83,000 compounds, 20% with a hit somewhere; the sample as a whole holds those more often.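 Activity criterion: percent growth below 10, measured after cells in 96-well plates were exposed to a single compound concentration for 48 hours.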 Values without a mark were called inactive. Active and inactive are the calls of the source.

tested on: HOP-62 NSCLC; experiment: NCI-60 one-dose screen, 48 h (100 = growth as untreated, 0 = no growth, -100 = all killed); conditions: 10 µM unless noted
Description: Growth inhibition of the HOP-62 human Non-Small Cell Lung tumor cell line is measured as a screen for anti-cancer activity. Cells are grown in 96 well plates and exposed to the test compound for 48 hours. Compounds are tested at a single concentration, which is 10^-5 M for most compounds. The reported endpoint is percent growth (GI% or GIPRCNT), where numbers from 0 - 100% represent growth inhibition, and numbers from -100% - 0 represent cell death. For example, a value of 40 represents 60% growth inhibition. A value of 0 means no net growth occurred over the course of the experiment. A value of -40 indicates 40% of cells at the beginning of the experiment died by the end of the experiment. A value of -100 means all cells are dead at the end of the experiment.
NCI-60 Human Tumor Cell Lines Screen was performed using the standard one-dose NCI protocol, which is described in more detail at https://dtp.cancer.gov/discovery_development/nci-60/default.htm.
Compounds with GIPRCNT values below 10 were considered active. Activity score was based on GIPRCNT using the following formula: […]
Score is 0 for GIPRCNT values of 100 or above, 50 for GIPRCNT values of 0, and 100 for GIPRCNT values of -100.

Q: For `CCn1c(SCC(=O)Nc2cc(C(F)(F)F)ccc2Cl)nc2ccccc2c1=O`, which growth is on record?
A: The growth was 64.2%.

Q: `O=C(Nc1ccsc1C(=O)NC1CCCCC1)c1ccc(F)cc1` was tested. Which growth did it give?
A: Its growth is 103%.

Q: For `CCOC(=O)c1ccc2[nH]c(-c3ccccc3)cc(=O)c2c1`, which growth is on record?
A: The growth was 106%.

Q: How did the growth turn out when `COc1cc(/C(C#N)=C/c2nc3c(N4CCOCC4)nc(Cl)nc3n2C)cc(OC)c1OC` was run?
A: The growth was 25.1%.

Q: `Cn1cc(-c2ccc3ncc(-c4ccc(CC(=O)Nc5cc(C(C)(C)C)no5)cc4)nc3c2)cn1` was tested. Which growth did it give?
A: The growth was 42.5%.

Q: With `COc1ccccc1C(=O)/C=C/c1ccccc1` as the molecule, how does the growth read?
A: The growth was 86.9%.

Q: `COc1ccc(-n2c(C(O)c3ccccc3)nn(CN3CCOCC3)c2=S)cc1` (stereo not given) was tested. Which growth did it give?
A: Its growth is 101%.

Q: Which growth does the source give for `CCCC(=O)CC(C)=O.CCCC(=O)CC(C)=O.[Cu]` here?
A: The growth was 94.3%.

Q: `S=C1CCCC(=S)N1` was tested. Which growth did it give?
A: Its growth is 88%.

Q: For `COc1ccc(C2NCCc3c2[nH]c2ccccc32)cc1CN1CCN(c2ccc(F)cc2)CC1` (stereo not given), which growth is on record?
A: Its growth is 63.4%.

Q: With `COc1ccc(/C=C2\SC(=Nc3ccccc3)NC2=O)cc1` as the molecule, how does the growth read?
A: The growth was -95.3% (active).

Q: How did the growth turn out when `COC(=O)[C@@H]1CCCN1C(=O)[C@H]1CCCN1C(=O)[C@@H](Cc1c[nH]c2ccccc12)NC(=S)Nc1cc(C(F)(F)F)cc(C(F)(F)F)c1` was run?
A: Its growth is 65.2%.

Q: With `c1ccc(-c2ccc(-c3nc4ccccc4[nH]3)cc2)cc1` as the molecule, how does the growth read?
A: Its growth is 80.5%.

Q: `NNC(=O)CNC(=O)Nc1n[nH]c(=S)s1` was tested. Which growth did it give?
A: The growth was 100%.

Q: With `Cc1ccc(Nc2nc(N)c3ccccc3n2)cc1Cl` as the molecule, how does the growth read?
A: Its growth is 89%.

Q: For `O=c1c(-c2nc3ccccc3[nH]2)cc2ccccc2n1Cc1cn(Cc2ccccc2Cl)nn1`, which growth is on record?
A: Its growth is 35.1%.

Q: Which growth does the source give for `O=CCCCC(O)C=O` (stereo not given) here?
A: The growth was 95%.

Q: For `O=c1oc2ccc(-c3ccc(F)cc3F)cc2c(=O)n1-c1ccc(Cl)c(C(F)(F)F)c1`, which growth is on record?
A: The growth was 6.97% (active).

Q: How did the growth turn out when `O=C(Cn1cc(COc2ncnc3c2cnn3-c2ccccc2)nn1)Nc1ccccn1` was run?
A: The growth was 91.5%.

Q: Which growth does the source give for `COc1ccc(CCN2C(=O)CCSC2=S)cc1` here?
A: The growth was 18.6%.

Q: With `COc1c2ccoc2c(/C=C/C=O)c2oc(-c3ccccc3)cc(=O)c12` as the molecule, how does the growth read?
A: Its growth is 59.7%.

Q: `CCCN1CCN(c2ccc3nc(-c4ccc5nc(-c6cc(OC)ccc6OC)[nH]c5c4)[nH]c3c2)CC1` was tested. Which growth did it give?
A: The growth was 117%.

Q: Which growth does the source give for `Cc1ccc(CN2CCC(C(=O)Nc3ccc(-c4cc5ccccc5[nH]4)cc3)CC2)o1` here?
A: The growth was 97.9%.

Q: `Cc1cc(OC(=O)c2ccc([N+](=O)[O-])cc2)nc2[nH]c(=O)sc12` was tested. Which growth did it give?
A: The growth was 111%.

Q: For `O=NN(C(=O)NC1CCC(C(=O)O)CC1)C1CCC(C(=O)O)CC1` (stereo not given), which growth is on record?
A: Its growth is 104%.

Q: For `CN1C(=O)N(C)C2C1NN=c1s/c(=C\c3ccc([N+](=O)[O-])cc3)c(=O)n12` (stereo not given), which growth is on record?
A: Its growth is 68.9%.

Q: How did the growth turn out when `Clc1ccc(Oc2ccc(Nc3ncnc4onc(-c5ccccc5)c34)cc2)c(Cl)c1` was run?
A: Its growth is 104%.

Q: With `CCOC(=O)c1cc2c(n1Cc1ccccc1)-c1oncc1CCC2` as the molecule, how does the growth read?
A: Its growth is 77.9%.

Q: With `CN1C(=O)N(C)C2Nn3c(s/c(=C4\C(=O)N(CCc5ccccc5)c5ccccc54)c3=O)=NC21` (stereo not given) as the molecule, how does the growth read?
A: The growth was 75.9%.

Q: With `COc1ccc(/C(C#N)=C/c2nc3c(N4CCOCC4)nc(Cl)nc3n2C)cc1OC` as the molecule, how does the growth read?
A: The growth was 25.3%.

Q: With `COc1nccc2cc3c(=O)n4c(cc5ccccc54)c(=O)n3c12` as the molecule, how does the growth read?
A: The growth was 82.3%.

Q: `COc1ccc(N2C(=O)CC(c3cc(OC)c(OC)c(OC)c3)C3C2=NC(=O)N3C)cc1` (stereo not given) was tested. Which growth did it give?
A: The growth was 108%.

Q: How did the growth turn out when `c1ccc2cc3c(Nc4ccc(N5CCOCC5)cc4)ccnc3cc2c1` was run?
A: The growth was 100%.

Q: For `Nc1n[nH]c2ccc([C@@H]3Nc4ccc5[nH]ncc5c4[C@H]4[C@H]5CCC(C5)[C@H]43)cc12`, which growth is on record?
A: Its growth is 35.7%.

Q: For `O=c1c2cc(F)ccc2sc2c(Nc3ccncc3)nc3ccccc3c12`, which growth is on record?
A: Its growth is 34.7%.

Q: For `CC1(O)COCCCCOc2c(CN)cccc2NC(=O)c2nc(cnc2N)-c2ccc(cc2)S(=O)(=O)C(C)(C)C1` (stereo not given), which growth is on record?
A: Its growth is -25.5% (active).

Q: For `COC(=O)c1c2c(c(C)[n+]([O-])c1C)C(=O)C(NCc1ccc(Br)cc1)=CC2=O`, which growth is on record?
A: The growth was 31.4%.

Q: With `Cc1ccc2[nH]c(=O)cc(-n3nncc3Cn3c4ccccc4c4ccccc43)c2c1` as the molecule, how does the growth read?
A: The growth was 93.4%.

Q: `NC(=O)CSc1nc(-c2ccc(F)cc2)cc(-c2ccco2)n1` was tested. Which growth did it give?
A: The growth was 108%.

Q: How did the growth turn out when `Nc1cccc(Nc2cc(S(=O)(=O)O)c(N)c3c2C(=O)c2ccccc2C3=O)c1` was run?
A: The growth was 114%.
